This is part of a sample that, as a whole, favours compounds with a hit. Of some 83,000 tested, about 20% had one in any assay.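 A percent growth of 40 corresponds to 60% growth inhibition; 0 means no net growth; -100 means all cells died. Active threshold: below 10.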 Active and inactive are the calls of the source.

Some test systems named below: HCT-15 colon; HT29 colon; SNB-75 CNS; SNB-19 CNS; U251 CNS; PC-3 prostate; SK-MEL-5 melanoma; LOX IMVI melanoma; SK-MEL-28 melanoma.
Assay in all cases: NCI-60 one-dose screen, 48 h (100 = growth as untreated, 0 = no growth, -100 = all killed)
What all share (details): 10 µM unless noted

Take `CC/C=C\C[C@H]1CC=C2C(=O)C=C[C@@H]2CC=CCCCC(=O)O[C@@H](CCCCC)CC=C2C(=O)C=C[C@@H]2CC=CCCCC(=O)O[C@@H](CCCCC)CC=C2C(=O)C=C[C@@H]2CC=CCCCC(=O)O[C@@H](CCCCC)CC=C2C(=O)C=C[C@@H]2CC=CCCCC(=O)O1`: the growth in the assay with HCT-15 colon was 47.1% [7.9 µM] (inactive); with HT29 colon, 2.5% [7.9 µM] (active); with SNB-75 CNS, 65.2% [7.9 µM] (inactive); with SNB-19 CNS, 25.7% [7.9 µM] (inactive); with U251 CNS, -45.8% [7.9 µM] (active); in the assay on PC-3 prostate it was 13.5% [7.9 µM] (inactive). The results for the growth in the assay with SK-MEL-5 melanoma, in the assay on LOX IMVI melanoma and in the assay with SK-MEL-28 melanoma were 17.9% [7.9 µM] (inactive), -75.8% [7.9 µM] (active) and 11.9% [7.9 µM] (inactive), respectively.

Turning to `CCOC(=O)C/C(=C\c1ccccc1)C(C)=O`, the growth in the assay with HCT-15 colon is 106% (inactive); in the assay with HT29 colon, 98.1% (inactive); with SNB-75 CNS, 101% (inactive); in the assay with SNB-19 CNS, 101% (inactive); in the assay with U251 CNS, 80.4% (inactive); in the assay on PC-3 prostate it was 76.8% (inactive). Besides, the growth with SK-MEL-5 melanoma was 106% (inactive); in the assay with LOX IMVI melanoma it was 108% (inactive); with SK-MEL-28 melanoma, 111% (inactive).

For the compound `COc1ccc(-c2nc(SCC(=O)Nc3ccc(C(C)=O)cc3)[nH]c(=O)c2C#N)cc1`, the growth in the assay on HCT-15 colon is 103% (inactive); in the assay with HT29 colon, 101% (inactive); in the assay on SNB-75 CNS, 88.3% (inactive); in the assay on SNB-19 CNS, 96.5% (inactive); in the assay on U251 CNS, 89.4% (inactive); in the assay on PC-3 prostate it was 88% (inactive). For the same compound, the growth is 100% (inactive) in the assay on SK-MEL-5 melanoma, 96.2% (inactive) in the assay on LOX IMVI melanoma and 101% (inactive) in the assay on SK-MEL-28 melanoma.

Take `COc1ccc2c(c1)c(-c1nc(-c3c[nH]c4ncccc34)cs1)cn2CCNC(=O)OC(C)(C)C`: the growth is 54.6% (inactive) in the assay with HCT-15 colon; 71.3% (inactive) in the assay with HT29 colon; 68.2% (inactive) in the assay with SNB-75 CNS; 93% (inactive) with SNB-19 CNS; 69.1% (inactive) in the assay with U251 CNS; 31.8% (inactive) in the assay on PC-3 prostate. In addition, the growth is 54.2% (inactive) with SK-MEL-5 melanoma, 71.9% (inactive) with LOX IMVI melanoma and 88.1% (inactive) in the assay with SK-MEL-28 melanoma.

As for `Nc1ccc(Cl)cn1`, the growth in the assay with HCT-15 colon is 98.6% (inactive); in the assay with HT29 colon it was 96.9% (inactive); in the assay on SNB-75 CNS, 80.2% (inactive); in the assay on SNB-19 CNS, 107% (inactive); with U251 CNS, 94.3% (inactive); in the assay on PC-3 prostate, 90% (inactive). Moreover, the figures for the growth with SK-MEL-5 melanoma, in the assay on LOX IMVI melanoma and in the assay on SK-MEL-28 melanoma were 103% (inactive), 92.7% (inactive) and 110% (inactive), respectively.

For `COC(=O)[C@]12CC[C@@H](C)[C@H](C)[C@@H]1C1=CC[C@@H]3[C@@]4(C)CC(=O)[C@H](OC(=O)c5ccco5)[C@@]5(C)COC(=C45)C[C@@]3(C)[C@]1(C)CC2`, the growth in the assay on HCT-15 colon was 24.1% (inactive); in the assay with HT29 colon, 20.1% (inactive); in the assay on SNB-75 CNS, 41.7% (inactive); with SNB-19 CNS it was 40.4% (inactive); in the assay on U251 CNS, 24.9% (inactive); in the assay on PC-3 prostate, 17.3% (inactive). Besides, the growth with SK-MEL-5 melanoma is -46.1% (active); in the assay on LOX IMVI melanoma, 6.2% (active); with SK-MEL-28 melanoma it was 33% (inactive).

On to `C=CC(=O)N[C@H](Cc1ccc(-c2cc(Cl)cc(Cl)c2)cc1)[C@H](O)[C@@H](O)C(=O)O`, for which the growth in the assay on HCT-15 colon is 96% (inactive); in the assay with HT29 colon, 81.5% (inactive); in the assay on SNB-75 CNS, 87% (inactive); with SNB-19 CNS, 99.5% (inactive); in the assay with U251 CNS, 80.2% (inactive); with PC-3 prostate, 63.9% (inactive). The results for the growth in the assay on SK-MEL-5 melanoma, in the assay with LOX IMVI melanoma and with SK-MEL-28 melanoma were 91.6% (inactive), 95.6% (inactive) and 106% (inactive), respectively.

Consider `Oc1ccc(Nc2ccccc2)cc1`, for which the growth with HCT-15 colon is 82.5% (inactive); with HT29 colon, 99.3% (inactive); in the assay on SNB-75 CNS, 85.5% (inactive); with SNB-19 CNS, 85.8% (inactive); with U251 CNS, 86% (inactive); with PC-3 prostate, 65.7% (inactive). The growth was 83% (inactive) with SK-MEL-5 melanoma, 71.4% (inactive) with LOX IMVI melanoma and 102% (inactive) with SK-MEL-28 melanoma.

For `NCCn1cc(-c2nc(-c3c[nH]c4ncccc34)cs2)c2cc(Br)ccc21`, the growth with HCT-15 colon is 27.1% (inactive); in the assay on HT29 colon it was 31% (inactive); in the assay with SNB-75 CNS, 72.7% (inactive); in the assay on SNB-19 CNS, 79.3% (inactive); in the assay with U251 CNS it was 67.9% (inactive); with PC-3 prostate, 59.9% (inactive). For the same compound, the figures for the growth in the assay with SK-MEL-5 melanoma, in the assay with LOX IMVI melanoma and with SK-MEL-28 melanoma were 85.1% (inactive), 82.6% (inactive) and 99.4% (inactive), respectively.

As for `C[C@H]1OC(=O)/C=C/[C@@H](O)[C@@H](O)CCCCCCCC[C@@H]1O`, the growth with HCT-15 colon is 101% (inactive); in the assay with HT29 colon, 87% (inactive); in the assay with SNB-75 CNS, 90.5% (inactive); in the assay with SNB-19 CNS, 100% (inactive); in the assay on U251 CNS, 90.2% (inactive); with PC-3 prostate, 85.2% (inactive). In addition, the growth with SK-MEL-5 melanoma is 98% (inactive); in the assay on LOX IMVI melanoma it was 102% (inactive); in the assay on SK-MEL-28 melanoma, 108% (inactive).

As to `Cn1cc(-c2csc(-c3cn(CCN)c4ccccc34)n2)c2cccnc21`, the growth was 46.6% (inactive) in the assay on HCT-15 colon; 30.3% (inactive) in the assay with HT29 colon; 46.8% (inactive) with SNB-75 CNS; 65.3% (inactive) in the assay with SNB-19 CNS; -75% (active) in the assay with U251 CNS; 46.7% (inactive) with PC-3 prostate. Also, the figures for the growth with SK-MEL-5 melanoma, with LOX IMVI melanoma and in the assay with SK-MEL-28 melanoma were 23.7% (inactive), 45.3% (inactive) and 73% (inactive), respectively.

As to `Fc1ccc2c(c1)c(-c1nc(-c3c[nH]c4ncccc34)cs1)cn2CCCN1CCCCC1`, the growth in the assay on HCT-15 colon is -8.44% (active); in the assay on HT29 colon, -38.4% (active); in the assay with SNB-75 CNS, 64% (inactive); with SNB-19 CNS, 60.1% (inactive); in the assay with U251 CNS, 24.9% (inactive); in the assay on PC-3 prostate it was 47.9% (inactive). The growth with SK-MEL-5 melanoma was -52% (active); in the assay with LOX IMVI melanoma, 44% (inactive); with SK-MEL-28 melanoma, -68.3% (active).

Source of the values: PubChem BioAssay (NCI).
